High-throughput results (PubChem BioAssay)
The full list was thinned out, with hits kept by preference.
KDM5B inh = Primary screen for KDM5B Histone Demethylases FDH-coupled qHTS; 220,000 compounds, 2.6% hits; KDM5B demethylase, FDH-coupled NADH fluorescence (FDH is formaldehyde dehydrogenase); AID 1347165, 2019; Lysine-specific demethylase 5B (Homo sapiens), Q9UGL1; Potency, µM (top dose mostly 57.7 µM), usual class: inhibitors; active means well fitted inhibition curve with a large enough effect; further: 0% is about no effect; nearly all actives have a fitted effect of over 70% in size
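Measured: NADH fluorescence change, 30 min, RT. System: KDM5BΔAP 200 nM final, H3K4me3 peptide, α-KG, Fe(II), ascorbate, NAD⁺ plus FDH, pH 7.5 HEPES. Compounds: titrated, 10 min pre-incubation with enzyme.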
Active calls of the source: *; i = inactive. Potency means the concentration at half of the fitted maximal effect.

SMILES | KDM5B inh
CN1CCN(c2cc(=O)c3ccnc(Nc4ccc(F)c(Cl)c4)c3o2)CC1 | i
CCN1CCN(c2nc3ccccc3nc2C(C#N)S(=O)(=O)c2ccc(OC)cc2)CC1 (stereo unspecified) | i
O=C(Cn1nc(-c2ccc(F)cc2)ccc1=O)NC1CCCc2c1[nH]c1ccccc21 (stereo unspecified) | 14µM*
Cn1c(SCc2csc(-c3ccc(Cl)cc3)n2)nnc1C1CC1 | i
Cc1ccc(C(=O)COC(=O)c2cccc(C)c2C)cc1 | i
CC(C)(C)c1nc(C(=O)N2CCCC2)n2ccccc12 | 112µM*
O=C(CCCc1nc2ccccc2o1)NCc1ccccc1F | i
CCC(O)C(=O)N1CCc2onc(-c3ccc(-c4ccccc4)cc3)c2C1 (stereo unspecified) | i
O=C(CCc1ncc(-c2ccc(F)cc2F)o1)Nc1ccc2c(c1)C(=O)NC2 | i
COc1cc(C=O)c(Br)cc1OCCc1ccccc1 | i
CCn1ccc(C(=O)N2C[C@@H](COC)[C@H](c3nc(C)no3)C2)n1 | i
Cc1ccc(C(=O)N2CCN(c3cc(Cl)ccc3C)CC2)s1 | i
O=C(O)c1ccc(CN2CC[C@@H](c3ccc4c(c3)OCO4)[C@H](O)C2)cc1 | i
N#CC1CCN(C(=O)C2CCCN(c3nc4ncccc4o3)C2)CC1 (stereo unspecified) | 32µM*
O=C1NC2(CCN(Cc3ccccc3)CC2)Oc2ccccc21 | i
COc1cccc(C2=NN(S(=O)(=O)c3ccccc3)C(c3ccc4nccnc4c3)C2)c1 (stereo unspecified) | i
S=C(Nc1ccn(C23CC4CC(CC(C4)C2)C3)n1)NC1CCCC1 | i
CCN(CC)c1cc(CCC(=O)NCc2cc(OC)ccc2OC)ccn1 | 14µM*
O=C(CCn1ccn2nc3c(c2c1=O)CCCC3)Nc1cccc(C(F)(F)F)c1 | i
COc1ccc(Nc2nc(N3CCCC3)c3cnn(C)c3n2)c(OC)c1 | i
C=CCn1c(SCCCc2ccccc2)nc2c1c(=O)n(C)c(=O)n2C | i
Cc1noc(C)c1C(=O)NC1CC(=O)N(Cc2cccc(F)c2)C1 (stereo unspecified) | i
Cc1cccc(NC(=O)c2cc3c(s2)CCC3)c1C | i
COC(=O)CNC(=O)c1nc(-c2c(C)cccc2C)c2ccccn12 | 28µM*
Cc1noc2c(NC3CCC(O)CC3)cc(-c3ccc(F)cc3)nc12 (stereo unspecified) | i
SMILES | KDM5B inh
CCNc1nc(-c2cc(C)n(-c3cc(C)on3)c2C)cs1 | i
COc1ccc(C2SCCN2S(=O)(=O)c2cccc(C)c2)cc1Br (stereo unspecified) | i
COc1ccc(-c2noc(-c3ccc(Br)o3)n2)cc1 | i
COc1ccc(C(=O)N2CCOCC3(CN(Cc4ccccc4)C3)C2)c(OC)n1 | i
CC(Cc1ccc(Cl)cc1)NC(=O)c1ccc[n+]([O-])c1 (stereo unspecified) | i
CC(C)c1noc(-c2cccn3c(CNC(=O)c4ccccc4Cl)nnc23)n1 | 10µM*
CN(Cc1ccccc1)C(=O)C[C@@H]1CCNC[C@@H]1Cc1cc(COc2ccccc2)on1 | i
CCc1ccccc1-n1nc(-c2c(C)nc3scc(CC(=O)NCc4ccco4)n3c2=O)cc1C | 28µM*
Cc1ccc2c(c1)OC=CC(C(=O)Nc1ccc(Cl)c(Cl)c1)=C2 | i
CN(C)CCCOCC1(C)COc2ccc(C(=O)Nc3ccc(F)c(Cl)c3)cc2N1 (stereo unspecified) | 28µM*
C#CCNC(=O)C[C@@H]1c2nc(NC(=O)C(C)(C)C)sc2C[C@@H]2[C@](C)(CO)[C@H](O)CC[C@]21C | i
CC1(C)Cc2c(C#N)c(Nc3ccccc3)n3c(SCC(=O)O)nnc3c2CO1 | i
O=C(Cn1nnc(-c2ccc(Cl)cc2)n1)NCc1ccc(F)cc1 | i
Cc1cc(-c2cc3c(cn2)N(C)CCN(C)C3)ccn1 | 32µM*
O=c1[nH]c(=O)n(CCc2ccccc2)c2nccc(-c3ccccc3Cl)c12 | i
CC(Sc1nc2ccccc2[nH]1)C(=O)NC1(C#N)CCCCC1 (stereo unspecified) | i
CC(C)CNc1ccc2c(n1)C(C)(C(=O)N1CCOCC1)CN(Cc1ccccc1)C2 (stereo unspecified) | 32µM*
C[C@@H](c1ccccc1)N1C(=O)[C@@H]2CN(C(=O)c3ccc(N(C)C)cc3)CCN2C1=O | i
Cc1cc(=O)oc2c(C)c(OCC(=O)NCc3ccc(S(N)(=O)=O)cc3)ccc12 | i
COc1ccc(C(=O)N2CCc3nc(C4CC4)nc(-c4ccc(OC)cc4)c3C2)cc1 | i
COCCC(=O)NC(C)C(=O)N1CCN(c2ccccn2)CC1 (stereo unspecified) | 25µM*
CCCN(C)C(=O)c1cn2ccnc(-c3ccc(C)cc3)c2n1 | i
Cc1ccc(CC(=O)N[C@@H]2CN(c3ccncn3)C[C@H]2CN(C)C)cc1 | i
COc1cccc(C(=O)Oc2ccc(OC(=O)c3cccc(OC)c3)cc2)c1 | i
CCCc1cc(C(=O)OC)c(NC(=O)CC2Sc3ccc(C(F)(F)F)cc3NC2=O)s1 (stereo unspecified) | i
SMILES | KDM5B inh
COc1ccc(NC(=O)Cn2c(N3CCC(C)CC3)nc(C)cc2=O)cc1 | i
CCN(CC)CCNC(=O)c1nc2ccccc2c(=O)[nH]1 | i
Cc1ccccc1-n1nnc(C(=O)NC2CCCC2)c1N | i
CN1CCC(Nc2ncc(C(C)(C)C(=O)O)c(N3CCOCC3)n2)CC1 | i
Cc1nnnn1-c1cccc(C(=O)N2CCCC3(CC2)CNC(=O)O3)c1 (stereo unspecified) | i
COc1cc(C(=O)Nc2ccc3oc(C)nc3c2)cc(OC)c1OC | i
COc1ccc(Nc2cc(C)nc3nc(-c4ccccc4C)nn23)c(OC)c1 | i
COc1ccc(C(=O)N2CCc3ccc(C(=O)NCc4cccnc4)cc32)cc1 | i
COc1ccc(C(=O)NCC2Cn3cccc3CN2Cc2cccnc2)cc1 (stereo unspecified) | 13µM*
COc1ccc(CCNC(=O)Cn2nc(-c3ccc(OC)cc3)ccc2=O)cc1 | i
COc1cccc(C2Cn3nnc(-c4nc(-c5cccc(Cl)c5)no4)c3CO2)c1 (stereo unspecified) | i
Cc1cccc(OCCN)c1 | i
O=C(C(Sc1nnc(-c2cccnc2)n1-c1ccccc1)c1ccccc1)N1CCCC1 (stereo unspecified) | i
N#Cc1cccc(-c2ncc3c(n2)OCCN(Cc2ccc(F)cc2F)C3=O)c1 | i
COc1ccc(NC(=O)c2c(-n3cnnn3)sc(C)c2C)cc1Cl | i
COCc1cc(C)nc2sc3c(c12)NCN(c1ccccc1C)C3=O | i
COC(=O)c1cn(-c2ccccc2)nc1-c1ccc(OC)c(OC)c1 | i
O=C(CCCSc1nc2ccccc2s1)Nc1ccc(F)c(F)c1F | i
COc1ccc(C(=O)N2CCCC3(C2)NC(=O)N(Cc2cccc(Cl)c2)C3=O)cc1F (stereo unspecified) | i
COCCNC(=O)c1ccc2c(c1)NC(C)(COc1ccc(OC)cc1)CO2 (stereo unspecified) | 35µM*
Cc1ccccc1-n1nc(-c2c(C)nc3scc(CC(=O)NC(C)C)n3c2=O)cc1C | 28µM*
O=C(c1cnccn1)N1C[C@@H]2OCC(=O)N(Cc3ccccc3)[C@@H]2C1 | i
Cn1c2c(c3cc(F)ccc31)CN(C(=O)Nc1cccc(Cl)c1)CC2 | 32µM*
O=C(CCCc1ccccc1)N1CCC(c2noc(-c3ccccc3)n2)C1 (stereo unspecified) | i
CCOc1cc(C(=O)NC(CC(=O)OC)c2cccs2)ccc1OC (stereo unspecified) | i
COc1cccc(CN2CCC3(CC2)CC(O)CCO3)n1 (stereo unspecified) | i
COc1ccccc1Oc1coc2cc(OCc3cccc(Cl)c3)ccc2c1=O | i
